Results published in PubChem BioAssay (EPA / NIEHS).
Calls of active or inactive are those of the source. The calls were made as follows: active = hit-call score of the fitted dose curve at least 0.9, where 1 is the maximum; inactive = score below 0.9.

Experiment: ATG_RORE_CIS: Attagene CIS-FACTORIAL HepG2 Assay for human RAR-related Orphan Receptor Element (RORE) (AID 2282959)
Conditions: HepG2 Attagene cis-factorial RORE reporter, mRNA; actives raise or lower the signal
Procedure: ATG_CIS is a cell-based, multiplexed-readout assay that uses HepG2, a human liver cell line, with measurements taken at 24 hours after chemical dosing in a 24-well plate.ATG_RORE_CIS is one of 52 assay component(s) measured or calculated from the ATG_CIS assay. It is designed to make measurements of mRNA induction, a form of inducible reporter, as detected with fluorescence intensity signals by Reverse transcription polymerase chain reaction (RT-PCR) and Capillary electrophoresis technology.Data from the assay component ATG_RORE_CIS was analyzed into 1 assay endpoint. This assay endpoint, ATG_RORE_CIS, was analyzed with bidirectional fitting relative to DMSO as the negative control and baseline of activity. Using a type of inducible reporter, measures of mRNA for gain or loss-of-signal activity can be used to understand the reporter gene at the transcription factor-level as they relate to the gene RORA and RORB and RORC. Furthermore, this assay endpoint can be referred to as a primary readout, because this assay has produced multiple assay endpoints where this one serves a reporter gene function. To generalize the intended target to other relatable targets, this assay endpoint is annotated to the nuclear receptor intended target family, where the subfamily is orphan.
Human liver HepG2 cells are transiently transfected with multiple reporter transcription units (MRTUs) in 6-well plates using FuGene 6 reagent (Roche; 3 ml FuGene/1 mg DNA). The MRTU constructs are regulated by a cis-regulating element (promoter). […] A major difference between the CIS and TRANS system is that in CIS activities of endogenous TFs are measured, whereas the TRANS assay evaluates changes in activities of exogenous, chimeric NR-Gal4 proteins. […] At the end of 24 hour incubation, total RNA was isolated using TriZol reagent (Invitrogen). The isolated RNA is then reverse-transcribed using oligo(dT) primer and Mo-MLV reverse transcriptase (Invitrogen) with DNAse I (Ambion) treatment for 30 min. The one-tenth of the produced cDNA was amplified by PCR using Taq DNA polymerase (Invitrogen) and two reporter sequence-specific primers. The PCR products were fluorescently labeled by primer extension with 6-arboxyfluorescein (6-FAM) 5'-labeled reporter sequence-specific primer (2 min at 95 C, 20 s at 68 C and 10 min at 72 C) and these products were digested with 5U of HpaI (New England Biolabs) for 2h at 37 C. The fragments were purified using Qiaquick PCR columns (Qiagen), analyzed on an ABI 3130xL genetic analyzer (Applied Biosystems) with peak positions identified by using a set of X-rhodamine (ROX)-labeled MapMarker1000 molecular weight standards (BioVentures). The raw capillary electrophoresis data was processed using Attagraph software (Attagene).
In the case of `O=C(c1ccccc1)c1ccc(O)cc1O`, the outcome is reported as “inactive”.
For `CC(C)CCCC(C)CCO` (stereo not given), the outcome was “inactive”.
In the case of `O=c1[nH]cccc1O`, the outcome is reported as “inactive”.
For `CC1=CCC(=O)O1`, the outcome was “inactive”.
With `NC(=O)C(F)(F)C(F)(F)C(F)(F)C(F)F` the outcome was “inactive”.
In the case of `CN(C(=O)C(F)(F)C(F)(F)C(F)(F)F)[Si](C)(C)C`, the outcome is reported as “inactive”.
For `OC(O)C(F)(F)C(F)(F)F`, the outcome was “inactive”.
For `FC(F)(F)C(F)(F)C(F)(F)CC1CO1` (stereo not given), the outcome was “inactive”.
In the case of `O=C(O)C(F)(F)C(F)(F)C(F)(F)C(F)(F)C(F)(F)C(F)(F)C(F)F`, the outcome is reported as “inactive”.
For `CCn1c2ccccc2c2ccccc21`, the outcome was “inactive”.
In the case of `CCN(CC)c1ccc(N=Nc2ccccc2)cc1`, the AC50 is reported as 8.12 µM (active).
For `C=CC(=O)OCC(F)(F)C(F)(F)C(F)(F)C(F)(F)C(F)(F)C(F)(F)C(F)(F)C(F)F`, the outcome was “inactive”.
In the case of `CCC(C)CO` (stereo not given), the outcome is reported as “inactive”.
For `COc1ccccc1C=O`, the outcome was “inactive”.
For `O=C(O)C(F)(F)C(F)(F)C(F)(F)OC(F)(C(F)(F)F)C(F)(F)F`, the outcome was “inactive”.
In the case of `CSc1ccc(O)cc1C`, the outcome is reported as “inactive”.
In the case of `FC(F)(F)C(F)(F)C(F)(F)C(F)(F)C(F)(F)C(F)(F)C(F)(F)CCI`, the outcome is reported as “inactive”.
In the case of `O=C(O)C(F)(F)OC(F)(F)C(F)(F)OC(F)(F)C(F)(F)OC(F)(F)F`, the outcome is reported as “inactive”.
With `Cc1ccc(O)c(-n2nc3ccccc3n2)c1` the outcome was “inactive”.
For `Cc1cnccn1`, the outcome was “inactive”.
For `O=C(c1ccccc1)c1ccc(Cl)cc1`, the outcome was “inactive”.
In the case of `C[Si](C)O[Si](C)C`, the outcome is reported as “inactive”.
For `CCCCCCCC/C=C\CCCCCCCC(=O)N(C)CC(=O)O`, the outcome was “inactive”.
In the case of `CCN=c1cc2oc3cc(NCC)c(C)cc3c(-c3ccccc3C(=O)OCC)c-2cc1C`, the outcome is reported as “inactive”.
In the case of `CCN(CC)c1ccc2c(c1)Oc1cc(N(CC)CC)ccc1C21OC(=O)c2ccccc21`, the outcome is reported as “inactive”.
In the case of `O=C(O)C(F)(F)C(F)(F)C(F)(F)OC(F)(F)F`, the outcome is reported as “inactive”.
For `CCCCCCCCCCCCC[N+](C)(C)Cc1ccccc1`, the outcome was “inactive”.
With `NC(=O)C(F)(F)C(F)(F)C(F)(F)F` the outcome was “inactive”.
In the case of `O=S(=O)(O)c1ccc(Cl)cc1`, the outcome is reported as “inactive”.
With `CCN(CC)c1ccc(C=O)c(O)c1` the AC50 was 38.1 µM (active).
In the case of `Oc1ccc2c(c1)CCC2`, the outcome is reported as “inactive”.
With `O=C1C=CC(=O)N1c1ccc(Cc2ccc(N3C(=O)C=CC3=O)cc2)cc1` the outcome was “inactive”.
With `CC(C)=CCCC(C)O` (stereo not given) the outcome was “inactive”.
With `c1ccc(C[P+](c2ccccc2)(c2ccccc2)c2ccccc2)cc1` the outcome was “inactive”.
For `C=C(C)C(=O)OCC(F)(F)C(F)(F)C(F)(F)C(F)F`, the outcome was “inactive”.
In the case of `CCCCCCCCCCCC(=O)Cl`, the outcome is reported as “inactive”.
In the case of `CCN=C1C=CC(=C(c2ccc(N(CC)CC)cc2)c2ccc(N(CC)CC)cc2)c2ccccc21`, the AC50 is reported as 0.068 µM (active).
In the case of `O=C1c2ccccc2C(=O)c2c(Cl)cccc21`, the outcome is reported as “inactive”.
With `O=C(F)C1(F)C(F)(F)C(F)(F)C(F)(F)C(F)(F)C1(F)F` the outcome was “inactive”.
In the case of `Cc1ccc(S(=O)(=O)C(I)I)cc1`, the outcome is reported as “inactive”.
